These results are taken from PubChem BioAssay.

Assay [1] concerns the target Cell division control protein 42 homolog (Homo sapiens) (UniProt P60953). Description: activated mutant Cdc42 GTP-binding inhibitors, dose response, biochemical, multiplex bead flow cytometry, Bodipy-FL-GTP (AID 1333;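 active = fitted half-maximal concentration within the tested dose range, moderate curve steepness, a statistically real signal drop, and little compound fluorescence or tag-binding interference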).
Assay [2] shares this target. Description: wildtype Cdc42 GTP-binding inhibitors, dose response, biochemical, multiplex bead flow cytometry, Bodipy-FL-GTP (AID 1334;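 active = fitted half-maximal concentration within the tested range, moderate curve steepness, significant signal drop, and little compound fluorescence or bead-linkage interference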). Conditions: bead-based flow cytometry, Bodipy-FL-GTP binding to GST-Cdc42; at 100 µM (top of the series) unless noted. (In general: In flow cytometry, cells or beads pass a laser one at a time.)
The target in assay [3] is GTPase HRas (Homo sapiens) (UniProt P01112). Nature of the assay: inhibitors of GTP binding to wildtype Ras, dose response, biochemical, multiplex bead flow cytometry (AID 1335). The note with it: bead-based flow cytometry, Bodipy-GTP binding to GST-Ras; at 100 µM (top of the series) unless noted.
The subject of assay [4] is Ras-related protein Rab-7a (dog), GTP binding. Description: Rab7 GTP binding inhibitors, potency, dose response, biochemical, wildtype, multiplex bead flow cytometry (AID 1336; call rule not given here).
Assay [5] addresses Ras-related C3 botulinum toxin substrate 1 (Homo sapiens) (UniProt P63000). Description: wildtype Rac1 GTP binding inhibitors, dose response, biochemical, multiplex bead flow cytometry (AID 1340;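 active = dose curve with midpoint inside tested range, moderate steepness, plateau gap beyond fit error, low compound glow and bead-link interference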). Conditions: GST-Rac1 beads, Bodipy-FL-GTP binding; at 100 µM (top of the series) unless noted.
Assay [6] concerns the target GTPase HRas (Homo sapiens) (UniProt P01112). Nature of the assay: activated Ras mutant GTP binding inhibitors, dose response, biochemical, multiplex bead flow cytometry (AID 1341;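 active = dose-response curve with midpoint inside the tested range, moderate steepness, significant amplitude and little compound fluorescence or bead-attachment interference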;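 also: GST-tagged constitutively activated Ras mutant immobilized on beads and multiplexed with other GTPases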).

Molecules are shown by their SMILES. For part of these data: Measured potencies and affinities stand elsewhere. The source made the active and inactive calls.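 The calls were made as follows, unless noted: active = fitted half-maximal concentration within 10 nM to 100 µM, steepness 0.5 to 2, significant signal drop, low assay interference; inactive = the rest.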

Sequence of Cell division control protein 42 homolog (Homo sapiens) (P60953 whole entry, looked up): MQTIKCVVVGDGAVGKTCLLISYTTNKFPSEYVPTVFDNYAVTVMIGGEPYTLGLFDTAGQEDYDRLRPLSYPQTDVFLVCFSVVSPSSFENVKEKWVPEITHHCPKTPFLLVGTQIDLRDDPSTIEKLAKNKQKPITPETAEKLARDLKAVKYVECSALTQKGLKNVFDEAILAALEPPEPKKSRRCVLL
Sequence of GTPase HRas (Homo sapiens) (P01112 whole entry, looked up): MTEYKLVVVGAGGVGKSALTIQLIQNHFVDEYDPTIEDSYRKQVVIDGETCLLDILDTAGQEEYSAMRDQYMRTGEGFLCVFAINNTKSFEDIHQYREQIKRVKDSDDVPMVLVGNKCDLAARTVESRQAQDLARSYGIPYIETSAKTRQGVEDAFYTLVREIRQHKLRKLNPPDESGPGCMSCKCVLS

With `Cc1ccccc1NC(=O)c1ccc(NC(=O)C2CC(=O)OC23CCCCC3)cc1` (stereo not given), the outcome in assay [1], in assay [4] and in assay [6] was inactive. Moreover, in assay [2], the fluorescence, percent of control (lower = inhibition) was 32.9%. Also, in assay [3], the GTP binding, percent of control came to 76.1%. Besides, in assay [5], the GTP binding signal, raw median fluorescence (lower = inhibition) (MCF (arbitrary fluorescence units)) came out at 195.
For `COc1ccc(S(=O)(=O)Cc2ccc(C(=O)N3CCN(c4cc(Cl)ccc4C)CC3)o2)cc1`, the molecule was called inactive in assay [1], in assay [4] and in assay [6]. Further, the fluorescence, percent of control (lower = inhibition) in assay [2] came to 35.1%. This molecule yielded a GTP binding, percent of control in assay [3] of 57.4%. In assay [5], this molecule registered a GTP binding signal, raw median fluorescence (lower = inhibition) (MCF (arbitrary fluorescence units)) of 148.
Turning to `O=C(O)c1cn(CCOc2ccc(Cl)cc2)c2ccccc12`, the call in assay [1], in assay [4] and in assay [6] was inactive. For the same molecule, the fluorescence, percent of control (lower = inhibition) in assay [2] came to 59.9%. For the same molecule, the GTP binding, percent of control in assay [3] stood at 83.2%. In assay [5], this molecule came in with a GTP binding signal, raw median fluorescence (lower = inhibition) (MCF (arbitrary fluorescence units)) of 36.5.
For `Cc1sc2ncnc(Sc3ccccc3C(=O)O)c2c1C`, the molecule was classed as inactive in assay [1], in assay [4] and in assay [6]. The fluorescence, percent of control (lower = inhibition) in assay [2] was 103%. For the same molecule, the GTP binding, percent of control in assay [3] was determined as 117%. The molecule further had a GTP binding signal, raw median fluorescence (lower = inhibition) (MCF (arbitrary fluorescence units)) in assay [5] of 84.4.
For `O=C(N/N=C/c1ccc2nccnc2c1)c1cccc([N+](=O)[O-])c1`, the molecule was classed as inactive in assay [1], in assay [4] and in assay [6]. Besides, the fluorescence, percent of control (lower = inhibition) in assay [2] was 42.7%. The same molecule had a GTP binding, percent of control in assay [3] of 86.9%. The same molecule came in with a GTP binding signal, raw median fluorescence (lower = inhibition) (MCF (arbitrary fluorescence units)) in assay [5] of 203.
For `N#C/C(=C\c1ccccc1)c1nc2ncccc2[nH]1`, the molecule was classed as inactive in assay [1], in assay [4] and in assay [6]. In assay [2], the fluorescence, percent of control (lower = inhibition) worked out at 36.8%. The molecule further gave a GTP binding, percent of control in assay [3] of 82.5%. The GTP binding signal, raw median fluorescence (lower = inhibition) (MCF (arbitrary fluorescence units)) in assay [5] worked out at 276.
On to `COc1cc(Cl)c(C)cc1NCc1sc(C(=O)O)cc1C`, for which the molecule was classed as inactive in assay [1], in assay [4] and in assay [6]. In assay [2], the fluorescence, percent of control (lower = inhibition) was 58.6%. The molecule also gave a GTP binding, percent of control in assay [3] of 82%. This molecule also came in with a GTP binding signal, raw median fluorescence (lower = inhibition) (MCF (arbitrary fluorescence units)) in assay [5] of 29.9.
For the molecule `COC(=O)c1ccc(/C=N/Nc2nc(-c3ccc(Cl)cc3Cl)cs2)cc1`, the result in assay [1], in assay [4] and in assay [6] was inactive. The fluorescence, percent of control (lower = inhibition) in assay [2] amounted to 39.1%. In addition, the GTP binding, percent of control in assay [3] came to 81.6%. The GTP binding signal, raw median fluorescence (lower = inhibition) (MCF (arbitrary fluorescence units)) in assay [5] worked out at 242.
As for `O=C(CCl)Nc1cccn2ncnc12`, the call in assay [1], in assay [4] and in assay [6] was inactive. Besides, the fluorescence, percent of control (lower = inhibition) in assay [2] was found to be 37.7%. In assay [3], this molecule displayed a GTP binding, percent of control of 83%. The molecule also displayed a GTP binding signal, raw median fluorescence (lower = inhibition) (MCF (arbitrary fluorescence units)) in assay [5] of 274.
Regarding `Cc1ccc(OCCn2c(SCC(=O)O)nc3ccccc32)cc1`, the outcome in assay [1], in assay [4] and in assay [6] was inactive. In assay [2], the fluorescence, percent of control (lower = inhibition) turned out to be 59%. Moreover, the GTP binding, percent of control in assay [3] was found to be 86.2%. The GTP binding signal, raw median fluorescence (lower = inhibition) (MCF (arbitrary fluorescence units)) in assay [5] came out at 35.2.
In the case of `Cc1cc(NS(=O)(=O)c2ccc(Nc3nc(-c4sc(N)nc4C)cs3)cc2)no1`, the outcome in assay [1], in assay [4] and in assay [6] was inactive. Besides, the fluorescence, percent of control (lower = inhibition) in assay [2] came out at 23.8%. Moreover, the GTP binding, percent of control in assay [3] turned out to be 58.3%. The GTP binding signal, raw median fluorescence (lower = inhibition) (MCF (arbitrary fluorescence units)) in assay [5] came to 122.
As for `O=C(Cn1cnc2cc([N+](=O)[O-])ccc2c1=O)NCc1ccc(Cl)cc1`, the result in assay [1], in assay [4] and in assay [6] was inactive. The fluorescence, percent of control (lower = inhibition) in assay [2] turned out to be 34.9%. The molecule further registered a GTP binding, percent of control in assay [3] of 82.3%. Also, in assay [5], the GTP binding signal, raw median fluorescence (lower = inhibition) (MCF (arbitrary fluorescence units)) came to 192.
`CC(=O)OC(C(=O)NC1CCCCC1)c1ccc(Cl)c(Cl)c1` (stereo not given): the molecule was called inactive in assay [1], in assay [4] and in assay [6]. Also, the fluorescence, percent of control (lower = inhibition) in assay [2] is 39.6%. The molecule also yielded a GTP binding, percent of control in assay [3] of 88.7%. In addition, the GTP binding signal, raw median fluorescence (lower = inhibition) (MCF (arbitrary fluorescence units)) in assay [5] came to 310.
Take `COc1ccc(C(=O)O)c(OCc2c(C)cccc2C)c1`: the molecule was called inactive in assay [1], in assay [4] and in assay [6]. In assay [2], the fluorescence, percent of control (lower = inhibition) amounted to 59%. The GTP binding, percent of control in assay [3] is 208%. For the same molecule, in assay [5], the GTP binding signal, raw median fluorescence (lower = inhibition) (MCF (arbitrary fluorescence units)) amounted to 55.5.
In the case of `O=C(CN1CCN(CCOCCO)CC1)N1c2ccccc2Sc2ccc(Cl)cc21`, the outcome in assay [1], in assay [4] and in assay [6] was inactive. Also, in assay [2], the fluorescence, percent of control (lower = inhibition) is 37.7%. Further, in assay [3], the GTP binding, percent of control stood at 82.2%. In assay [5], this molecule showed a GTP binding signal, raw median fluorescence (lower = inhibition) (MCF (arbitrary fluorescence units)) of 266.
